# Bioassay records: PubChem BioAssay, National Center for Advancing Translational Sciences (NCATS)
# A selection: hits, their analogues and other compounds. The true share with any hit is near 2.4%.
# D2 ag-1 – agonists of human D2 dopamine receptor (beta-arrestin); DiscoveRx PathHunter D2 beta-arrestin, luminescence, 90 min; 100% = 57 uM dopamine signal; activation, % (test concentration not listed); P14416; actives 0.084% (n = 360,000); in the data active = activation above about 40%; inconclusive = between about 15% and that limit
# Target sequence (P14416 whole entry, looked up): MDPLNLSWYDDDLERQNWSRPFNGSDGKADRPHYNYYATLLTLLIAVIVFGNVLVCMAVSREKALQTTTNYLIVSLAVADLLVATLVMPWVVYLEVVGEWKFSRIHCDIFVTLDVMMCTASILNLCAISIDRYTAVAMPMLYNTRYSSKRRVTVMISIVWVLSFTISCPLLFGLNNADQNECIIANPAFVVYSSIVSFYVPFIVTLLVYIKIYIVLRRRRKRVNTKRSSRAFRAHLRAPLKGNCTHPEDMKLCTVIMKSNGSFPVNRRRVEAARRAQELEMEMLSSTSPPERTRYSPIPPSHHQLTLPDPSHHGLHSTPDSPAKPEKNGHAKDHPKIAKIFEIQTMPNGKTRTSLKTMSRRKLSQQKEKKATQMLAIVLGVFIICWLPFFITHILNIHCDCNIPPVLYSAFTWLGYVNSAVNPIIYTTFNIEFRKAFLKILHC
#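 Agonist mode: compounds alone added to overnight-plated D2 PathHunter cells for 90 min at 37 C, with 57 uM final dopamine (EC100) defining full response. Beta-arrestin recruitment detected by chemiluminescent reagent, read after 1 h at ambient temperature.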
# D2 ag-2 – D2 dopamine receptor (human) agonism | actives 0.53% (n = 340,000) | activation, % at 2 µM | AID 485358 | P14416 | HEK293 T-REx D2 cells, calcium flux agonist mode;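 active = activation over 3 SD above normal in the single-dose calcium agonist read, cut at about 30% in these data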; note: 0% is about no effect
#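 Agonism scored from kinetic calcium signal (1 read/sec, 180 s) following compound pin transfer, after a 10 s baseline. Cells: HEK293 Trex line expressing inducible D2 receptor coupled to calcium, dye-loaded after overnight culture at 30 C.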
# D2 PAM-1 – positive allosteric modulators of human D2 dopamine receptor. P14416. DiscoveRx D2 beta-arrestin cells, luminescence, 90 min; 100% = 57 uM dopamine signal. potentiation, % (test concentration not listed). actives 0.23% (n = 360,000). AID 624464; in the data active = potentiation above about 50%; inconclusive = mostly about 30% to 49%
#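 D2 cells co-treated with compound plus 50 nM dopamine (EC20) for 90 min at 37 deg C to detect potentiation. Beta-arrestin recruitment was read as enzyme-fragment luminescence after 1 h at ambient temperature. Full response was set by 57 uM dopamine.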
# D2 antagonist – D2 dopamine receptor (human) antagonism; P14416; HEK293 TREx D2 cells, calcium flux, dopamine EC80; inhibition, % at 10 µM; actives 2% (n = 340,000); in the data active = inhibition above about 30%; inactive = below that, where a call was filed; note: 0% is about no effect
#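 Tetracycline-induced HEK293 T-REx cells expressing D2 force-coupled to calcium signalling were dye-loaded, exposed to compound for 180 s, then challenged with an EC80 of dopamine; calcium flux was followed kinetically for a further 180 s.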
# D2 PAM-2 – D2 dopamine receptor (human) potentiation. HEK293 T-REx D2, calcium flux, EC20 dopamine potentiation. potentiation, % at 10 µM. actives 0.34% (n = 340,000);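 active = potentiation over 3 SD above the plate norm, cut at about 30% in these data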; note: 0% is about no effect
#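 Calcium flux readout, no-wash dye, 1 read/s. Inducible HEK293 Trex D2 line, overnight 30 C. Compound alone 180 s (agonist flags), then EC20 dopamine, another 180 s to score potentiation.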
# An asterisk follows results filed as active; u = inconclusive; x = not tested or not shown.
SMILES,D2 ag-1,D2 ag-2,D2 PAM-1,D2 antagonist,D2 PAM-2
O=C(C1CCN(S(=O)(=O)c2ccccc2)CC1)N1CCc2ccccc21,-2,98*,-4,28,-12
O=C(Nc1cc2ccc(O)cc2oc1=O)c1ccc(F)cc1,x,0,x,x,-3
CCOC(=O)c1[nH]c2c(c1-c1ccccc1)C(=O)CC(c1ccccc1)C2 (stereo not drawn),0,1,-1,31*,-6
CCN(C(=O)COC(=O)CCc1ccc(OC)cc1)c1c(N)n(Cc2ccccc2)c(=O)[nH]c1=O,0,0,11,34*,6
CCc1ccc2oc(C(=O)Nc3cc(Cl)ccc3OC)cc(=O)c2c1,x,x,x,x,-4
O=C(CCNS(=O)(=O)c1ccc2c(c1)CCN2C(=O)C1CC1)Nc1ccc(OC(F)(F)F)cc1,x,1,x,x,-11
C=C1CCN([C@@H](CC(C)C)C(=O)N2CCOCC2)S(=O)(=O)c2ccccc21,-1,x,-10,x,x
O=C(c1ccc([N+](=O)[O-])cc1)N1CCN(c2cccc3[nH]ccc23)CC1,-2,15,-15,-1,-9
Cc1ccc(F)cc1NC(=O)CCOc1ccccc1,0,-1,-6,32*,-6
O=S(=O)(c1ccc(Cl)cc1)n1ccc2cccnc21,-1,0,-10,19,38*
COc1ccc(N2CCN(Cc3nc(N)nc(Nc4ccc(C)c(Cl)c4)n3)CC2)cc1,1,2,-12,-10,-4
Cc1nc2ccc(S(=O)(=O)NC(C(=O)NCc3ccco3)C(C)C)cc2s1 (stereo not drawn),-7,1,-2,31*,15
Cc1cc(Nc2ccc(C)c(Cl)c2)n2nc(-c3ccccc3)nc2n1,x,-1,x,x,-7
CCN(CC)CCN(Cc1cc2cc3c(cc2[nH]c1=O)OCCO3)C(=S)NCC1CCCO1 (stereo not drawn),-2,2,-5,-14,-6
N#Cc1ccccc1Cn1c(=O)n(-c2ccc(F)c(Cl)c2)c(=O)c2sccc21,x,x,x,x,-8
COC(=O)c1cc(NS(=O)(=O)c2cc(Br)cc3c2N(C(C)=O)CC3)cc(C(=O)OC)c1,x,-1,x,x,21
C/C(=N\Nc1ccc(Cl)c(C(=O)O)c1)c1ccc(N2CCOCC2)cc1,-1,2,7,33*,-1
COc1cc(C2=Nc3ccc(Br)cc3C(c3ccccc3)N2CC(=O)NN)cc(OC)c1OC (stereo not drawn),-5,1,-22,86*,-15
N#CC1=C(N)N2C(=C(C#N)C1c1ccc(Br)cc1)Nc1ccccc12 (stereo not drawn),-4,9,2,0,2
O=C(NCc1ccccc1)c1ccc(N2CCC3(CC2)CC(c2ccccc2)=NO3)c([N+](=O)[O-])c1,0,0,11,-16,-1
OC1(c2ccccc2)CCN(Cc2ccccc2)C2CCCCC21 (stereo not drawn),-6,2,-37,38*,-27
Cc1ccc(O)c(C=Nc2cc(C)ccc2O)c1,7,x,58*,x,x
CC1CCN(c2nc3ccc(C(=O)NCc4ccccc4Cl)cc3s2)CC1,x,1,x,x,-1
CCOC(=O)c1cc2c(=O)n3ccccc3nc2n(Cc2ccco2)c1=NC(=O)c1cc(C)cc(C)c1,x,1,x,x,4
CCCOC(=O)c1cc(-c2ccc(C=O)o2)ccc1Cl,0,-2,1,31*,0
SMILES,D2 ag-1,D2 ag-2,D2 PAM-1,D2 antagonist,D2 PAM-2
Oc1ccc(N=Cc2ccc(O)c(O)c2)cc1,u,0,83*,-19,13
CCOc1ccc(OCC(=O)OCc2csc(CC(=O)Nc3ccccc3C)n2)cc1,1,1,6,7,42*
COC(=O)C(NC(=O)CC(C)C)(Nc1nc2c(s1)CCCC2)C(F)(F)F (stereo not drawn),x,0,x,x,7
Cn1c(=O)c2c(nc(N/N=C/c3cccs3)n2C)n(C)c1=O,2,0,3,-4,6
COc1cccc(-c2ccc3c(N)c(C(=O)c4ccc(F)cc4)sc3n2)c1,x,19,x,x,-24
O=C(NCc1ccccc1)c1ccc(-c2ccccc2F)o1,-3,-2,-17,24,32*
CC(C)CC(OC(=O)c1nsc(Cl)c1Cl)C(=O)NC1CCCC1 (stereo not drawn),-3,-1,-3,69*,1
O=C(C1CCCO1)N1CCN(C(=S)Nc2ccc(F)cc2)CC1 (stereo not drawn),2,1,-4,41*,1
CCOC(=O)c1sc2ccccc2c1S(=O)(=O)NCc1ccc(F)cc1,x,1,x,x,7
COC(=O)c1ccc(CNC(=O)CN2C(=O)NC(Cc3ccccc3)(c3ccccc3)C2=O)cc1 (stereo not drawn),-3,x,-3,x,x
COc1ccc(C(CNC(=O)CSc2ccccc2F)N2CCOCC2)cc1 (stereo not drawn),-1,2,-5,3,12
CC(NC(=O)C1CCN(S(=O)(=O)c2ccc(F)cc2)CC1)c1ccccc1 (stereo not drawn),x,-1,x,x,3
O=c1oc(-c2ccccc2Cl)nc2ccsc12,-10,1,-13,31*,13
COc1cccc(NS(=O)(=O)c2ccc(S(=O)(=O)N3CCCC3)cc2)c1,-2,0,-2,-18,17
CCOC(=O)N1CCN(C(=O)c2c(O)c3cccc4c3n(c2=O)CC4)CC1,-5,0,-2,15,37*
O=C(NCc1ccco1)C1CCCN1C(=O)Nc1cccc(Cl)c1 (stereo not drawn),-3,-2,4,56*,-10
O=C(CCN1CCN(CCO)CC1)Nc1ccccc1,-6,1,-4,-13,14
Cc1nn(-c2ccccc2)c2c1N(CCCC(=O)NCc1ccc(OC(C)C)cc1)C(=O)CS2,x,1,x,x,-5
CC(=O)N1CCc2cc(Br)cc(S(=O)(=O)CCC(=O)N3CCN(c4ccc(F)cc4)CC3)c21,x,1,x,x,10
COc1ccc(Cl)cc1NC(=O)CSc1nnc2[nH]c(=O)cc(-c3ccccc3)n12,x,x,x,x,21
CNCc1c(OCc2ccccc2F)ccc2ccccc12,-3,0,-24,78*,-22
CCCn1c(Nc2nc3ccccc3n2C)nc2ccccc21,1,0,-13,-1,-5
c1ccc2c(c1)Nc1cc3ccccc3cc1O2,u,x,91*,x,x
Cc1cn(CC(=O)NCC2CCCO2)c(=O)[nH]c1=O (stereo not drawn),-3,x,-6,x,x
COC1CCCN(C(=O)c2ccc3oc(Cc4ccc(Cl)cc4)nc3c2)C1 (stereo not drawn),-1,-1,7,31*,-9
